Tests used:
Assay in all cases: PBM binding z-score (relative to random genomic background probes); higher = stronger binding; sequences stand for … in GC…GCGATTGACAGCGTAGAATGAAGG
[1] = test system: RARb homodimer (NR concentration 270 nM)
Method in brief: (§1)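 Probes were double-stranded and carried 34-nt variable regions with direct-repeat seeds, single-nucleotide variants, half-site ablations and random human genomic background sequences, printed on custom Agilent 4×180K protein-binding microarrays. Arrays were incubated 1 h with ligand-free nuclear receptor dimers in PBS pH 7.4, 2% milk, 0.02% Triton X-100, 1 mM DTT, 0.2 mg/mL BSA and 0.4 mg/ml salmon testes DNA. Antibodies against each partner (one per run) detected binding, and scanned fluorescence was regression-normalized. Binding z-scores use the random background probes as reference.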

[2] = test system: RARg:RXRa (NR concentration 270 nM, RXRa partner concentration 90 nM)
Method in brief: as §1

[3] = test system: RARg homodimer (NR concentration 270 nM)
Method in brief: as §1

[4] = test system: RXRa DBDmut IVT, anti-RXR (DBD mutation: RXRa K156A/R161A, NR concentration 90 nM)
Method in brief: as §1

[5] = test system: RXRa homodimer (NR concentration 180 nM)
Method in brief: as §1

[6] = test system: THRa:RXRa (NR concentration 90 nM, RXRa partner concentration 90 nM)
Method in brief: as §1

[7] = test system: THRa homodimer (NR concentration 90 nM)
Method in brief: as §1

[8] = test system: VDR homodimer (NR concentration 270 nM)
Method in brief: as §1

Sequence | PBM binding z-score [1] | PBM binding z-score [2] | PBM binding z-score [3] | PBM binding z-score [4] | PBM binding z-score [5] | PBM binding z-score [6] | PBM binding z-score [7] | PBM binding z-score [8]
CCTTACGGGGCACGAGGTTATAGCACGACGAGCG | 1.27 | 2.07 | 1.74 | -0.444 | 1.92 | 1.48 | 0.0456 | 0.346
TGAATGAGGTTAGAGATCAGGGAACGTGGCGTCG | 0.675 | 1.04 | 0.944 | -0.0534 | 1.71 | 1.39 | 0.0858 | -0.315
AGTCAAAATTCATCTAGGTAACGTAAGATATGCT | -0.349 | 0.038 | 0.342 | 0.0782 | -0.00435 | 0.538 | 0.0978 | -0.296
TCATATAGGTAAAAGGTGAAAGACGGTGTGGTAA | 1.74 | 2.01 | 0.857 | 1.7 | 3.05 | 1.55 | 0.208 | 0.152
CAAACTTGGTCACGAAAGGTCAAAGTCGAATGAC | 4.71 | 6.15 | 6.2 | 1.4 | 7.01 | 4.07 | 0.947 | 3.11
CCTACTGGGCCATTCAGAGCTCATTGATCATATG | -0.346 | -0.434 | -0.184 | 0.0203 | -0.591 | -0.578 | -0.449 | -0.387
ACTTACGGGTCAACGAGGTTCTAGCACGCGTATA | 3.24 | 5.08 | 4.31 | 2.18 | 5.1 | 3.34 | 0.629 | 2.01
TTACCAAGGTGTGCTGAGGTCGTTGATCCAACTC | 1.18 | 0.184 | -0.154 | 0.555 | 0.725 | 3.24 | 1.77 | 2.39
CTCGAAAGGTGGGTTGAGGTGAGTATACGGATAA | 1.3 | 0.297 | 0.548 | -0.0446 | 0.396 | 4.18 | 1.75 | 0.756
TCCAGTTGGTCACGGAGGTCACACACGACGGGTA | 4.6 | 4.87 | 4.79 | 1.11 | 4.8 | 3.84 | 2.09 | 2.65
CCTCGGAGGACAGAAGGTCAGTGCTGTCCGCTTT | 3.69 | 3.14 | 3.23 | 0.236 | 1.25 | 1.88 | -0.0278 | 0.261
AGAACGACGGCAATGAGTTGATAGCACGGGTGGC | -0.961 | -0.245 | -0.185 | -0.402 | 0.0598 | -0.626 | -1.12 | -0.0582
GGAACGAGGGCAAGTTGATATCAGAGTTTGATGG | 1.7 | 1.66 | 2.58 | 2.63 | 0.916 | 1.46 | 0.151 | 2.21
TCTTGTAGATCAATAGAGGTTTAGAAAGTGCGCT | -0.294 | -0.0286 | -0.308 | 0.603 | 0.0167 | 0.294 | -0.767 | 0.0472
CAGCCTAGGTCAGGGCAAGTATAGGAGGAACGTT | 2.89 | 3.37 | 4.42 | 0.0937 | 2.07 | 2.2 | 0.481 | -0.0774
CAAACTAGGTCACCGGAAGATCAAAGTCCGCATG | 3.35 | 4.78 | 5.35 | 1.93 | 3.67 | 3.63 | 1.81 | 0.906
CGTCCAAGGTCAAGGCTAGGTCAGTGAAAGCATT | 4.89 | 7.82 | 7.4 | 3.43 | 6.77 | 4.49 | 3.29 | 2.58
ACTATTAGTTGACTTAGAGCAACCGATACGACGC | -0.15 | 0.294 | 0.597 | 0.671 | 0.318 | 0.0226 | 0.0225 | -0.0313
TCATATAGGTAAAGGTGAAAGACGAACGATATGA | 0.974 | 1.51 | 1.34 | 0.604 | 1.85 | 1.04 | -0.601 | -0.0355
CATACTAGGTCAAGAGGTCAAAGTCCGCTTCCCG | 5.69 | 8.1 | 7.68 | 3.2 | 8.08 | 4.5 | 2.62 | 4.64
GGAACGAGGGCAAAGTTGATTGCATCTGTCGACG | 1.13 | 1.89 | 1.34 | 2.7 | 1.76 | 1.36 | -0.0538 | 1.55
TAGCCTAGGTCATTCAAGGGCCAGTATAGAAAGC | 3.38 | 5.84 | 4.64 | 1.71 | 3.14 | 4.3 | 0.514 | 1.25
CCGACTGGGGCAGAAAGGTGACCATACCATCCGG | 1.8 | 0.634 | 0.776 | -0.975 | 0.533 | 0.282 | -0.472 | -0.595
GCTCGGAGGACAGGGTCAGAGCTTTGTCCGTAGA | 2.28 | 2.42 | 2.37 | 0.265 | 2.69 | 2.4 | 0.321 | 0.212
CCTCGGAAGACAACAGGAGGTCAGAGCTGCCAGA | 2.77 | 1.94 | 1.99 | -0.3 | 1.69 | 2.04 | 0.668 | 1.28
CGTCCTAGGTCAGAGAGGTCAGTGAATGCCGAGT | 4.71 | 5.31 | 5.94 | 1.92 | 4.49 | 3.77 | 1.92 | 3.9
CCTTACGGGTCACAGACAGGTTATAGCATTTGGA | 3.16 | 5.97 | 4.84 | 1.77 | 5.47 | 3.03 | 0.316 | 0.727
CGTAAAAGTTCAAGGTAACGTAACAGAAAGCAGC | 3.55 | 4.73 | 5.27 | 4.27 | 3.81 | 2.92 | 1.17 | 2.67
